This is a sample that favours compounds with a hit; in the whole collection about 8.7% have one here.
ALOX12 inh – Primary qHTS assay for inhibitors of human arachidonate 12S-lipoxygenase (ALOX12): Round 2; Potency, µM (top dose mostly 108 µM), without a hit: at the top dose activity change, negative = inhibition, most hits filed as inhibitors; 580,000 compounds, 1.1% hits; purified 12hLO, xylenol orange hydroperoxide absorbance; Polyunsaturated fatty acid lipoxygenase ALOX12 (Homo sapiens), P18054; note: % is set by controls: 0 for no effect and ±100 for the full control effect
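Purified human 12hLO (150 nM final) in 25 mM Hepes, 0.01% Triton X-100, pH 7.0 was preincubated 15 min at room temperature with compound. Then 40 uM arachidonic acid was added, 30 min. Hydroperoxide was read by Fe-XO absorbance ratio 573/405 nm.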
G9a block – qHTS Assay for Inhibitors of Histone Lysine Methyltransferase G9a. Histone-lysine N-methyltransferase EHMT2 (Homo sapiens), Q96KQ7. G9a H3K9 monomethylation, AlphaScreen, 2 h. Potency, µM (top dose mostly 102 µM), inactives show at the top dose activity, negative = inhibition, hits mostly inhibitors. 350,000 compounds, 8.8% hits. AID 504332, 2011; note: % is set by controls: 0 for no effect and ±100 for the full control effect; nearly all actives have a fitted effect of over 75% in size
Target sequence (Q96KQ7 913-1193 limits assumed): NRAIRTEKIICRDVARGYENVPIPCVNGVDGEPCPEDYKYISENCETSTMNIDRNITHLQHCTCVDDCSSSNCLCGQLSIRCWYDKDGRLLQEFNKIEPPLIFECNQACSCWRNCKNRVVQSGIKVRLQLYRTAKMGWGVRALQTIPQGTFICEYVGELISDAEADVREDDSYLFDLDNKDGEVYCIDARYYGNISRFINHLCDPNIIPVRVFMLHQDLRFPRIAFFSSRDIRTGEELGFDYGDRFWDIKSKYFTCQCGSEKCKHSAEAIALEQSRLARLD
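Compounds were preincubated with 20 nM G9a for 15 min, after which biotinylated H3K9 peptide (500 nM) and SAM (20 uM) started a 2 h room-temperature reaction. Monomethylated product was quantified by antibody-based AlphaScreen chemiluminescence.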
JMJD2A Tudor – qHTS Assay for Inhibitors of JMJD2A-Tudor Domain; Lysine-specific demethylase 4A (Homo sapiens), O75164; AlphaScreen JMJD2A-Tudor / H3K4me3 peptide binding; Potency, µM (series often up to 114 µM), inactives show at the highest dose activity change, negative = inhibition, actives largely listed as inhibitors; 390,000 compounds, 4.4% hits; AID 504339, 2011; note: % is set by controls: 0 for no effect and ±100 for the full control effect; nearly all actives have a fitted effect of over 50% in size
BAZ2B block – qHTS Assay for Inhibitors of BAZ2B; AID 504333, 2011; AlphaScreen BAZ2B-H3K14Ac peptide displacement; 360,000 compounds, 4.4% hits; Potency, µM (highest dose often 114 µM), for the others: at the highest dose activity change, negative = inhibition, most hits filed as inhibitors; Bromodomain adjacent to zinc finger domain protein 2B (Homo sapiens), Q9UIF8; note: % is set by controls: 0 for no effect and ±100 for the full control effect; nearly all actives have a fitted effect of over 60% in size
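Inhibition is scored as reduced AlphaScreen emission. The BAZ2B/b-H3(5-23)K14Ac complex (50 nM each) in PBS pH 7.4, 0.01% Tween-20 meets compound (up to 110 uM) for 30 min at RT before bead addition.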
HP1b chromo inh – HTS for Inhibitors of HP1-beta Chromodomain Interactions with Methylated Histone Tails. 390,000 compounds, 0.56% hits. Potency, µM (titrated, usually from 114 µM), inactives show top-dose activity change, negative = inhibition, usual class: inhibitors. AlphaScreen HP1-beta / biotin-H3K9me3 peptide binding. AID 540317, 2011; note: nearly all actives have a fitted effect of over 70% in size
Target sequence (P83916 whole entry, looked up): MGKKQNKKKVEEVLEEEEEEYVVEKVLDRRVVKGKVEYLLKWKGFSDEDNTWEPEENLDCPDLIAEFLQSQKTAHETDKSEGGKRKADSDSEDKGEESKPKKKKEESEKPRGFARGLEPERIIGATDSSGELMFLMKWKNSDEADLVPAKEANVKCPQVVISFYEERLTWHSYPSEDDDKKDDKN
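AlphaScreen: HP1-beta (50 nM) preformed 30 min with biotin-H3(1-18)K9me3 peptide (50 nM) in PBS pH 7.4, 0.01% Tween-20. Compound added for 30 min at RT, then streptavidin donor/nickel chelate acceptor beads (10 ug/mL) for 30 min.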
Sfp inh – qHTS Assay for Inhibitors of Bacillus subtilis Sfp phosphopantetheinyl transferase (PPTase); 4'-phosphopantetheinyl transferase ffp (Bacillus subtilis), Q9F4F7; Biochemical Sfp PPTase activity, qHTS; AID 1490, 2009; 310,000 compounds, 3.5% hits; Potency, µM, for inactives: largest response in the series, negative = inhibition, actives largely listed as inhibitors;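 note: the enzyme is Sfp with the accession as filed and its product quenches rhodamine fluorescence; 0% = enzyme reaction without inhibitor and -100% = no enzyme wells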
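Step 1, compound plus 15 nM Sfp-PPTase, 15 min, room temperature. Step 2, add rhodamine-CoA (5 uM) and BHQ-2-YbbR (12.5 uM). Step 3, read 525/598 nm fluorescence at 0 and 30 min.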
Active calls of the source: *; i = inactive; ? = inconclusive; nt = not tested or not shown; [ ] = remark or other dose. Calls come from the whole dose curve; as a rule, active = well fitted curve in the direction sought with a large enough effect; inconclusive = small, poorly fitted or top-dose-only effect, or another doubt; inactive = no such curve, though single readings can be large; an effect the other way counts as inactive or inconclusive. Potency is the fitted concentration of half-maximal effect.

SMILES	ALOX12 inh	G9a block	JMJD2A Tudor	BAZ2B block	HP1b chromo inh	Sfp inh
CC(=O)N1CCN(c2ccc(NCc3ccc(F)cc3)cc2)CC1	?	7.94µM*	?	-34.6%	6.2%	39.8µM*
Cc1oc(-c2nc(C#N)c(NC(C)C)o2)cc1S(=O)(=O)N(C)Cc1ccccc1	9.0%	nt	nt	nt	nt	nt
O=C1CCCC2=C1C(c1ccc(Cl)cc1)C1C(=O)c3ccccc3C1=N2 (stereo not drawn)	?	?	?	?	-23.7%	?
CC(C)NS(=O)(=O)c1cc(F)ccc1CN1C(=O)c2cccnc2C1=O	-20.1%	-35.9%[12.7 µM]	?	?	32.1%	4.0%
COc1cccc(NC(=O)CSc2nccn2-c2cccc(OC)c2)c1	0.3%	39.8µM*	?	?	-25.1%	12.5%
CCN(CC)c1ccc(NC(=O)C2CC3CCC2C3)cc1 (stereo not drawn)	0.0%	6.31µM*	79.4µM*	-67.6%	?	-17.7%
COc1ccc(/C=N/n2c(N)nc(-c3ccccc3)c2-c2ccccc2)cc1	-16.5%	-26.1%[59 µM]	?	?	-11.8%	-16.0%
Cc1ccc(NC(=O)C2=C(c3ccccc3)NC(=S)NC2c2ccc(Br)cc2)cc1 (stereo not drawn)	31.6µM*	nt	nt	nt	nt	nt
CCOc1cc(-c2sc(Nc3ccccc3)n[n+]2-c2ccc(F)cc2)ccc1OC	-26.5%	nt	?	-4.5%	37.7%	3.3%
CCN(CC)C(=O)C(Sc1nnnn1-c1c(C)cccc1C)c1ccccc1 (stereo not drawn)	-13.1%	nt	nt	nt	nt	nt
O=C(CSc1ncn[nH]1)Nc1nc(-c2ccccc2)cs1	13.1%	?	-20.3%	-0.1%	37.4%	-1.4%
COc1ccc(-n2c(CNC(=O)COc3ccc(Cl)cc3Cl)n[nH]c2=S)cc1	?	7.94µM*	-6.1%	0.3%	72.6%	0.6%
Cc1ccc(OCCC2CCN(C(=O)Cc3c[nH]c4ccccc34)C2)cc1 (stereo not drawn)	5.9%	nt	nt	nt	nt	nt
COC(=O)C1=C(C)N(Cc2ccco2)C(=O)N[C@H]1c1ccc(Br)cc1	nt	50.1µM*	nt	?	nt	?
Cc1oc(-c2ccc(C(=O)N3CCN(C)CC3)cc2)nc1CN1CCc2ccccc21	-3.1%	nt	nt	nt	nt	nt
Cc1ccc(-c2nn(-c3ccccc3)c(-c3ccc(C)cc3)c2C)cc1	-25.6%	nt	nt	nt	nt	nt
Cn1c(SCC(=O)c2ccc3c(c2)OCO3)nnc1C1COc2ccccc2O1 (stereo not drawn)	-31.8%	?	50.1µM*	5.6%	37.1%	-21.1%
CCOCCCNC(=O)/C(C#N)=C/c1ccc([N+](=O)[O-])o1	-23.4%	?	-16.0%	-24.7%	8.1%	0.6%
CC(=O)Nc1ccc(NC(=O)COC(=O)c2ccccn2)cc1	-10.9%	44.7µM*	-5.2%[57.1 µM]	50.1µM*	36.2%	13.6%
Cc1ccc(CNC(=O)CCC2CCCN(Cc3cccc4cccnc34)C2)o1 (stereo not drawn)	0.0%	39.8µM*	-32.4%	?	2.5%	-15.1%
O=C(c1ccc(Cl)cc1)N1CCC(N2Cc3cccn3C2=O)CC1	0.4%[6.33 µM]	nt	nt	nt	nt	nt
Cc1c(C#N)c(O)[nH]c(=O)c1N=Nc1ccc(S(N)(=O)=O)cc1	39.8µM*	79.4µM*	?	-11.6%	?	8.3%
COCc1nnc(NC(=O)CCn2ccc3cc(OC)ccc32)s1	-0.8%	nt	nt	nt	nt	nt
CCCNC(=O)NCCc1ncc(C)n1C(C)C	39.1%	nt	nt	nt	nt	nt
O=C(NCc1cccnc1)c1cc2nc(-c3cccs3)cc(C(F)(F)Cl)n2n1	-1.1%	50.1µM*	-5.6%	-36.1%	44.7%	-9.7%
SMILES	ALOX12 inh	G9a block	JMJD2A Tudor	BAZ2B block	HP1b chromo inh	Sfp inh
CNC(=O)CSc1nnc(NC(=O)Nc2ccccc2)s1	?	15.8µM*	-3.9%	2.2%	98.9%	nt
CNc1cc(NS(=O)(=O)c2ccc(N)cc2)nc(NC)n1	?	11.4%[12.7 µM]	89.1µM*	50.1µM*	18.8%	-10.0%
O=c1cc(CN2CCN(c3cccc(Cl)c3)CC2)c2cc(Cl)c(O)cc2o1	-26.6%	nt	nt	nt	nt	nt
COc1ccc(/C=C2\SC(N)=NC2=O)cc1Br	i	nt	-35.0%	?	16.8%	-26.5%
COCCNC(=O)NC(=O)COC(=O)c1cccc2c(=O)c(C)c(-c3ccccc3)oc12	2.2%	nt	nt	nt	nt	nt
NC(=O)CC(NC(=O)c1ccccc1)c1ccc(NCCN2CCOCC2)c([N+](=O)[O-])c1 (stereo not drawn)	-29.5%	70.8µM*	-15.9%	-28.1%	24.5%	15.6%
Cc1cc(-c2nnc(SCC(=O)Nc3cccc(Cl)c3)n2N)n[nH]1	-19.6%	2.7%	-2.3%	56.2µM*	44.5%	3.5%
N#Cc1nc(/C=C/c2cccs2)oc1NC1CC1	25.1µM*	nt	nt	nt	nt	nt
Cc1cc(C)nc(SCC(=O)c2cc3ccccc3oc2=O)n1	0.0%	?	-20.8%	-33.5%	34.7%	17.8µM*
CO/N=C(\C(=O)O)c1cn2ccsc2n1	2.24µM*	nt	nt	nt	nt	nt
CCN(CC)CCC(c1ccc(OC)cc1)c1c(O)cc(OC)cc1OC (stereo not drawn)	-1.9%	23.4%[12.7 µM]	?	-3.5%	-5.1%	0.1%
Cc1cc2nc(SCC(=O)Nc3ccc4c(c3)OCO4)n(C)c(=O)c2[nH]1	-19.6%	nt	nt	nt	nt	nt
NS(=O)(=O)c1ccc(NC2=CC(=O)C(=O)c3ccccc32)cc1	?	nt	22.4µM*	?	-8.2%	-15.6%
CCCCC1CCC(C(=O)OCC(=O)N(CCOC)c2c(N)n(Cc3ccccc3)c(=O)[nH]c2=O)CC1 (stereo not drawn)	0.9%	1.5%[0.501 µM]	-5.5%	8.5%	24.2%	nt
O=C(Nc1ccccc1Cl)c1cc(-c2cccs2)on1	-17.6%	nt	nt	nt	nt	nt
COc1cc(/C=C\C(=O)Nc2cc(=O)n(C)c(=O)n2C)cc(OC)c1OC	18.9%	-2.6%	-20.8%	-34.1%	8.0%	24.9%
CC(C)c1cccc(-c2csc(C(O)c3ccco3)n2)c1 (stereo not drawn)	14.1µM*	nt	nt	nt	nt	nt
CC(C)c1ccc(NC(=O)COC(=O)C2CCN(c3ccc(C(F)(F)F)cn3)CC2)cc1	-24.0%	nt	nt	nt	nt	nt
CC1=C(C#N)C(O)(C(F)(F)F)C(=O)N1 (stereo not drawn)	1.7%	nt	nt	nt	nt	nt
